Records with an inconclusive call do not appear. The source made the active and inactive calls. Rule for the calls, unless noted: active = hit-call score of the fitted dose curve at least 0.9, where 1 is the maximum; inactive = score below 0.9.
Experiments:
[1] = read-out: solute carrier (SLC22A1), SLC22A1 (gene 6580); assay: LTEA_HepaRG_SLC22A1: Life Technologies and Expression Analysis (LTEA) Assay for solute carrier (SLC22A1) using HepaRG (AID 2283524); details: mRNA level, 48 h; actives raise or lower the signal
Summary of the method: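 qRT-PCR readout (TaqMan, Fluidigm arrays) of SLC22A1 transcript, normalized to three housekeeping genes; bidirectional curve fit relative to 0.5% DMSO vehicle. Differentiated human HepaRG cells, 48 h chemical exposure, top concentration 100 uM, half-log steps, eight points.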

[2] = read-out: Pyruvate Dehydrogenase Kinase 4 (PDK4), PDK4 (gene 5166); assay: LTEA_HepaRG_PDK4: Life Technologies and Expression Analysis (LTEA) Assay for Pyruvate Dehydrogenase Kinase 4 (PDK4) using HepaRG (AID 2283525); details: mRNA level, 48 h; actives raise or lower the signal
Summary of the method: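 HepaRG (human liver line), 48 h chemical exposure, 8-pt half-log CRC top 100 uM, 0.5% DMSO vehicle, duplicates. Readout: TaqMan qRT-PCR of PDK4 mRNA, housekeeping-normalized; gain/loss fit relative to DMSO baseline.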

[3] = read-out: NAD(P)H dehydrogenase [quinone] 1 (NQO1), NQO1 (gene 1728); assay: LTEA_HepaRG_NQO1: Life Technologies and Expression Analysis (LTEA) Assay for NAD(P)H dehydrogenase [quinone] 1 (NQO1) using HepaRG (AID 2283526); details: mRNA level, 48 h; actives raise or lower the signal
Summary of the method: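 Transcript induction or suppression is quantified by qRT-PCR in human HepaRG liver cells dosed for 48 hours. Eight half-log concentrations topping at 100 uM are used, with 0.5% DMSO as vehicle and baseline.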

[4] = read-out: Nuclear factor erythroid 2-related factor 2 (Homo sapiens) (UniProt Q16236); assay: LTEA_HepaRG_NFE2L2: Life Technologies and Expression Analysis (LTEA) Assay for Nuclear factor erythroid 2-related factor 2 (NFE2L2) Transcription Factor using HepaRG (AID 2283527); details: mRNA level, 48 h; actives raise or lower the signal
Summary of the method: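 HepaRG, 48 h dosing, 8-pt half-log series from 100 uM in 0.5% DMSO, duplicates. Read-out: NFE2L2 mRNA by qRT-PCR (ACTB/GAPDH/POLR2A normalization). Bidirectional curve fit vs DMSO baseline.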

[5] = read-out: Signal transducer and activator of transcription 3 (Homo sapiens) (UniProt P40763); assay: LTEA_HepaRG_STAT3: Life Technologies and Expression Analysis (LTEA) Assay for Signal transducer and activator of transcription (STAT3) using HepaRG (AID 2283529); details: mRNA level, 48 h; actives raise or lower the signal
Summary of the method: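 HepaRG, 48 h exposure, 8-pt half-log series (top 100 uM), 0.5% DMSO vehicle, duplicates. Readout: STAT3 transcript by Fluidigm qRT-PCR, housekeeping-normalized; bidirectional fit vs DMSO baseline.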

[6] = read-out: sulfotransferase 2A1 (SULT2A1), SULT2A1 (gene 6822); assay: LTEA_HepaRG_SULT2A1: Life Technologies and Expression Analysis (LTEA) Assay for sulfotransferase 2A1 (SULT2A1) using HepaRG (AID 2283531); details: mRNA level, 48 h; actives raise or lower the signal
Summary of the method: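 Transcript levels of SULT2A1, quantified by qRT-PCR and normalized to three housekeeping genes, serve as the readout. Human HepaRG cultures receive test chemicals for 48 h at up to 100 uM in half-log steps, with 0.5% DMSO vehicle.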

[7] = read-out: Transforming Growth Factor (TGFA), TGFA (gene 7039); assay: LTEA_HepaRG_TGFA: Life Technologies and Expression Analysis (LTEA) Assay for Transforming Growth Factor (TGFA) using HepaRG (AID 2283532); details: mRNA level, 48 h; actives raise or lower the signal
Summary of the method: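 qRT-PCR read-out of TGFA transcript, normalized to three housekeeping genes, fitted bidirectionally against 0.5% DMSO baseline. Human HepaRG cultures received chemicals for 48 h at eight half-log concentrations, top 100 uM.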

[8] = read-out: Transforming Growth Factor (TGFB1), TGFB1 (gene 7040); assay: LTEA_HepaRG_TGFB1: Life Technologies and Expression Analysis (LTEA) Assay for Transforming Growth Factor (TGFB1) Transporter using HepaRG (AID 2283533); details: mRNA level, 48 h; actives raise or lower the signal
Summary of the method: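 HepaRG, 48 h post-plating, switched to serum-free induction medium; chemicals 100 uM top, half-log, 8 pts, 0.5% DMSO, dup; 48 h exposure; RNA → Fluidigm TaqMan qRT-PCR; norm ACTB/GAPDH/POLR2A; bidirectional fit vs DMSO.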

[9] = read-out: TIMP1, TIMP1 (gene 7076); assay: LTEA_HepaRG_TIMP1: Life Technologies and Expression Analysis (LTEA) Assay for TIMP1 using HepaRG (AID 2283534); details: mRNA level, 48 h; actives raise or lower the signal
Summary of the method: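 Readout is TIMP1 mRNA level measured by qRT-PCR and normalized to three housekeeping genes. Human HepaRG cells were treated for 48 h in duplicate at eight concentrations up to 100 uM (0.5% DMSO); gain or loss fitted against DMSO.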

[10] = read-out: Tumor necrosis factor receptor 1 (TNFRSF1A), TNFRSF1A (gene 7132); assay: LTEA_HepaRG_TNFRSF1A: Life Technologies and Expression Analysis (LTEA) Assay for Tumor necrosis factor receptor 1 (TNFRSF1A) using HepaRG (AID 2283535); details: mRNA level, 48 h; actives raise or lower the signal
Summary of the method: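 Read-out is TNFRSF1A transcript level by TaqMan qRT-PCR, normalized to three housekeeping genes, scored as gain or loss of signal versus 0.5% DMSO. Human HepaRG cells received test chemicals for 48 h at up to 100 uM (half-log series).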

[11] = read-out: Thyroid Hormone Responsive (THRSP), THRSP (gene 7069); assay: LTEA_HepaRG_THRSP: Life Technologies and Expression Analysis (LTEA) Assay for Thyroid Hormone Responsive (THRSP) using HepaRG (AID 2283536); details: mRNA level, 48 h; actives raise or lower the signal
Summary of the method: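 qRT-PCR read-out (Fluidigm TaqMan), housekeeping-normalized (ACTB/GAPDH/POLR2A). HepaRG, 48 h chemical exposure, 8-pt half-log series from 100 uM in 0.5% DMSO, duplicates. Bidirectional curve fit vs 0.5% DMSO baseline.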

[12] = read-out: Cellular tumor antigen p53 (Homo sapiens) (UniProt P04637); assay: LTEA_HepaRG_TP53: Life Technologies and Expression Analysis (LTEA) Assay for Tumor Protein P53 (TP53) using HepaRG (AID 2283537); details: mRNA level, 48 h; actives raise or lower the signal
Summary of the method: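 TP53 transcript measured by qRT-PCR, normalized to three housekeeping genes, after 48 h treatment of human HepaRG cultures with chemicals from 100 uM downward in half-log steps (0.5% DMSO vehicle, serum-free induction medium). Up- or down-regulation fitted against DMSO.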

[13] = read-out: UDP glucuronosyltransferase (UGT1A1), UGT1A1 (gene 54658); assay: LTEA_HepaRG_UGT1A1: Life Technologies and Expression Analysis (LTEA) Assay for UDP glucuronosyltransferase (UGT1A1) using HepaRG (AID 2283538); details: mRNA level, 48 h; actives raise or lower the signal
Summary of the method: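 Cells are plated, cultured 48 h, switched to serum-free induction medium, then dosed 48 h at eight concentrations (max 100 uM, 0.5% DMSO). RNA is isolated and UGT1A1 expression measured by qRT-PCR; changes versus DMSO are fitted in both directions.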

[14] = read-out: UDP glucuronosyltransferase (UGT1A6), UGT1A6 (gene 54578); assay: LTEA_HepaRG_UGT1A6: Life Technologies and Expression Analysis (LTEA) Assay for UDP glucuronosyltransferase (UGT1A6) using HepaRG (AID 2283539); details: mRNA level, 48 h; actives raise or lower the signal
Summary of the method: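 HepaRG, 48 h post-plating switch to serum-free induction medium; chemical 48 h, 100 uM top, half-log x8, duplicate, 0.5% DMSO. Phenobarbital 1mM induction control. UGT1A6 mRNA by TaqMan qRT-PCR; gain/loss fit vs DMSO.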

[15] = read-out: X-box binding protein 1 (XBP1), XBP1 (gene 7494); assay: LTEA_HepaRG_XBP1: Life Technologies and Expression Analysis (LTEA) Assay for X-box binding protein 1 (XBP1) using HepaRG (AID 2283540); details: mRNA level, 48 h; actives raise or lower the signal
Summary of the method: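 Transcript levels of XBP1, measured by qRT-PCR and normalised to three housekeeping genes, were fitted bidirectionally relative to 0.5% DMSO controls. Human HepaRG cells received eight-point half-log dilutions from 100 uM for 48 h.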

[16] = TOX21_p53_BLA_p2_viability: Viability Assessment in the Tox21 HCT-116 p53 Agonism Beta-lactamase Assay, Phase 2 (AID 2283591; active = hit-call score of the fitted dose curve at least 0.9, where 1 is the maximum;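 note: compound exposure lasted 16 h at 37 °C; actives lower the ATP signal meaning cytotoxicity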)
Summary of the method: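 HCT116 p53-bla cells, 4000/well, dosed after 5 h plating (217-fold dilution of DMSO stocks) and incubated 16 h at 37C. Viability taken as cellular ATP by CellTiter-Glo luminescence after 30 min RT; signal loss marks cytotoxicity.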

[17] = LTEA_HepaRG_LDH_cytotoxicity: Cytotoxicity Assessment in the Life Technologies and Expression Analysis (LTEA) Assay (AID 2283563; active = hit-call score of the fitted dose curve at least 0.9, where 1 is the maximum;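 for AC50: LDH activity released into spent culture medium as a marker of cell death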)
Summary of the method: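 Cells were thawed and plated for 48 h. Medium was then replaced with serum-free induction medium. Chemicals (8 half-log points, maximum 100 uM, 0.5% DMSO) were added in duplicate for 48 h, after which spent medium was assayed for LDH.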

[18] = ATG_XTT_Cytotoxicity: Cytotoxicity Assessment in the Attagene TRANS-FACTORIAL HepG2 Assay (AID 2283584; active = hit-call score of the fitted dose curve at least 0.9, where 1 is the maximum)
Summary of the method: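 Cells: human HepG2, transiently transfected with MRTU reporter constructs. Exposure 24 h. Readout: XTT, cell number. Baseline/neg ctrl DMSO; loss-of-signal scored.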

[19] = read-out: solute carrier (SLCO1B1), SLCO1B1 (gene 10599); assay: LTEA_HepaRG_SLCO1B1: Life Technologies and Expression Analysis (LTEA) Assay for solute carrier (SLCO1B1) using HepaRG (AID 2283530); details: mRNA level, 48 h; actives raise or lower the signal
Summary of the method: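 HepaRG, serum-free induction medium, 48 h dosing, 8-pt half-log from 100 uM, 0.5% DMSO vehicle, duplicates. Readout: SLCO1B1 mRNA, qRT-PCR, ACTB/GAPDH/POLR2A normalization; up or down fit vs DMSO.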

[20] = read-out: succinate dehydrogenase complex iron sulfur subunit B (SDHB), SDHB (gene 6390); assay: LTEA_HepaRG_SDHB: Life Technologies and Expression Analysis (LTEA) Assay for succinate dehydrogenase complex iron sulfur subunit B (SDHB) using HepaRG (AID 2283528); details: mRNA level, 48 h; actives raise or lower the signal
Summary of the method: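 SDHB transcript level read by TaqMan qRT-PCR, housekeeping-normalised (ACTB, GAPDH, POLR2A), after 48 h chemical treatment of plated HepaRG cells; eight concentrations top 100 uM, half-log steps, 0.5% DMSO, duplicates; fitted both directions against DMSO.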

Measured: AC50

Chain of Nuclear factor erythroid 2-related factor 2 (Homo sapiens) (Q16236 whole entry, looked up): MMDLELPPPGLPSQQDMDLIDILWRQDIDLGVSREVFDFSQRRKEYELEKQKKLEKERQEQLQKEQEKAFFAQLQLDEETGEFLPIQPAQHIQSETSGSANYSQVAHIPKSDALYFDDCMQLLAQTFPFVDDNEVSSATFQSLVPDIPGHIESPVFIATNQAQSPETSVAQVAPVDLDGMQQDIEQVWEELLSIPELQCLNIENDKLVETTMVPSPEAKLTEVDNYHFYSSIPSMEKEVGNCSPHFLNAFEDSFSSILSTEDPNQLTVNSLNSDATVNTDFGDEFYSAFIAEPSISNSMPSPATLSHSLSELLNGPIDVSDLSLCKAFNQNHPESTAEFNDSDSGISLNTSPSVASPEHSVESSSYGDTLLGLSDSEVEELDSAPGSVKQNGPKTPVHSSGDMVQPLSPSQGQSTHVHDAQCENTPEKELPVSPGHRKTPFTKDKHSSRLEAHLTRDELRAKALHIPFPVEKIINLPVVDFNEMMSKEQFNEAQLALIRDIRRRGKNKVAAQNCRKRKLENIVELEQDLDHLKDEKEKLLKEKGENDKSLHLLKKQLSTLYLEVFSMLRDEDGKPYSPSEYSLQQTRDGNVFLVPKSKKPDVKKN
Chain of Signal transducer and activator of transcription 3 (Homo sapiens) (P40763 whole entry, looked up): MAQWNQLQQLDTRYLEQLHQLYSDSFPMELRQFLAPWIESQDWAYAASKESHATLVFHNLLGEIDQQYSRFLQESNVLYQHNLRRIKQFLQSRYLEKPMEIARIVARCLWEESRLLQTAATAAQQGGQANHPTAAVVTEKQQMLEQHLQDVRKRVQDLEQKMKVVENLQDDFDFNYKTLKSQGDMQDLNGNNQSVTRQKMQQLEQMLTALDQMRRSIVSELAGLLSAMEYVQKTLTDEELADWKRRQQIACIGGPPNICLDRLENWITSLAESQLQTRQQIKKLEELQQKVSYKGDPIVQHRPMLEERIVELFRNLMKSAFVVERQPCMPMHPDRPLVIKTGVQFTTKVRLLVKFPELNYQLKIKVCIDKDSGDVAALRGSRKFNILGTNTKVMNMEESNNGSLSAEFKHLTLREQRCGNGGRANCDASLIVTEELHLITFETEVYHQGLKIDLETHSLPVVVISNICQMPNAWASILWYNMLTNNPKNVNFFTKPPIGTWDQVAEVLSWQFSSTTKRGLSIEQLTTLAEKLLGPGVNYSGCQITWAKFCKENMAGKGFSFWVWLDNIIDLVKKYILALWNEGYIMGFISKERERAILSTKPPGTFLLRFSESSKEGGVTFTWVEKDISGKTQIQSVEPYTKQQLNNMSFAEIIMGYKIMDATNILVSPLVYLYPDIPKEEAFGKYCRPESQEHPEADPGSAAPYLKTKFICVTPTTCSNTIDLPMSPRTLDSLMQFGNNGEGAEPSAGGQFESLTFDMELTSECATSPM
Chain of Cellular tumor antigen p53 (Homo sapiens) (P04637 whole entry, looked up): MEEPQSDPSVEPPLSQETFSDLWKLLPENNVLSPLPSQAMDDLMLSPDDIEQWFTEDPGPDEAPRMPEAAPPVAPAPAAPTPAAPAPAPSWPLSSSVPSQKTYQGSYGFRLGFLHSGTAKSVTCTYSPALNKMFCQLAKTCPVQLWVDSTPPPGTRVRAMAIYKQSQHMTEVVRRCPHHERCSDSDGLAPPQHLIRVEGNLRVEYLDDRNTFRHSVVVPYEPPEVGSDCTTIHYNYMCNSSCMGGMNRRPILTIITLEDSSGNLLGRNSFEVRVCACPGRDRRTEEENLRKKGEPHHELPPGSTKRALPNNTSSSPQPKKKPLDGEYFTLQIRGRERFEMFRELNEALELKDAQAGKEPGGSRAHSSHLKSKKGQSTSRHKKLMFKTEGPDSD

Oc1ccccc1O
not listed: [17] | [18] | [19] | [20]
inactive: all other assays above

C=CCc1ccc(OC)c(OC)c1
active: [7] 9.92 µM
not listed: [11] | [17] | [18] | [19] | [20]
inactive: all other assays above

CO[C@@H]1COCC[C@@H]1N[C@@H]1CC[C@@](C(=O)N2CCc3ncc(C(F)(F)F)cc3C2)(C(C)C)C1
not listed: [18] | [19] | [20]
inactive: all other assays above

NCCOCCOCCN
not listed: [19] | [20]
inactive: all other assays above

CCc1cc(C2=C(C(=O)O)N(c3ccccc3C(F)(F)F)S(=O)(=O)c3ccccc32)cc2c1OCO2
active: [2] 50 µM | [4] 50 µM | [19] 50 µM | [6] 85.5 µM | [7] 79.1 µM | [11] 87 µM | [12] 69.5 µM | [13] 1.73 µM | [14] 74.8 µM | [17] 74.1 µM | [16] 73.7 µM
inactive: [3] | [5] | [8] | [9] | [10] | [15]

CCCCCCCC(=O)OC
not listed: [11] | [19] | [20]
inactive: all other assays above

COC(=O)CCCC(=O)OC
not listed: [1] | [17] | [19]
inactive: all other assays above
